From PubChem BioAssay (EPA / NIEHS) come the findings set out here.

Structures are written as SMILES. Values joined by “and” are separate entries in the source; they are usually repeats but may differ in a detail not shown here. Equal entries are not always repeated. Inconclusive results are not listed. A structure can be active in one record and inactive in another. Active and inactive are the calls of the source. Rule for the calls, unless noted: active = hit-call score of the fitted dose curve at least 0.9, where 1 is the maximum; inconclusive = response in the unintended direction; inactive = score below 0.9.

A short description of assay [1]: ATG_AP_1_CIS: Attagene CIS-FACTORIAL HepG2 Assay for human Activator Protein 1 (AP-1) (AID 2282931; active = hit-call score of the fitted dose curve at least 0.9, where 1 is the maximum; inactive = score below 0.9). Conditions: HepG2 Attagene cis-factorial AP-1 reporter mRNA; actives raise or lower the signal. An outline of the steps:
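We transfected HepG2 cells transiently with a set of cis-regulated reporter transcription units, dosed them for 24 h, and quantified reporter mRNA via RT-PCR and capillary electrophoresis, scoring gain or loss of signal relative to DMSO.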

Assay [2] in a line: ATG_M_61_CIS: Attagene CIS-FACTORIAL HepG2 Assay for M61 Transcription Factor (Internal Marker) (AID 2282937; active = hit-call score of the fitted dose curve at least 0.9, where 1 is the maximum; inactive = score below 0.9). As to conditions: HepG2 Attagene CIS-FACTORIAL M61 internal marker reporter; actives raise or lower the signal. An outline of the steps: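 Multiplexed reporter mRNA assay, HepG2 human hepatoma cells, 24 h treatment. Signal: FAM-labelled, HpaI-digested RT-PCR fragments by CE. Fit: bidirectional, baseline DMSO.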

The nature of assay [3]: ATG_GRE_CIS: Attagene CIS-FACTORIAL HepG2 Assay for human Glucocorticoid Response Elements (GRE) (AID 2282947; active = hit-call score of the fitted dose curve at least 0.9, where 1 is the maximum; inactive = score below 0.9). As to conditions: HepG2 GRE cis-reporter, Attagene multiplex mRNA; actives raise or lower the signal. Put shortly: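 Transient MRTU transfection of human HepG2 liver cells; cis-regulated reporters report endogenous factors. 24 h dosing → RNA isolation → RT-PCR → 6-FAM primer extension → HpaI cut → CE fragment analysis. Bidirectional fit, DMSO negative control.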

The target in assay [4] is Hypoxia-inducible factor 1-alpha (Homo sapiens) (UniProt Q16665). As to the kind of experiment: ATG_HIF1a_CIS: Attagene CIS-FACTORIAL HepG2 Assay for human Hypoxia Inducible Factor 1 (HIF1A) (AID 2282951; active = hit-call score of the fitted dose curve at least 0.9, where 1 is the maximum; inactive = score below 0.9). Conditions: HepG2 Attagene cis-factorial HIF1a reporter transcription; actives raise or lower the signal. Put shortly: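 Cis-element reporter constructs were transiently transfected into HepG2 cells, which were treated for 24 h; reporter RNA was reverse-transcribed, amplified, labelled and resolved by capillary electrophoresis.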
Chain of Hypoxia-inducible factor 1-alpha (Homo sapiens) (Q16665 whole entry, looked up): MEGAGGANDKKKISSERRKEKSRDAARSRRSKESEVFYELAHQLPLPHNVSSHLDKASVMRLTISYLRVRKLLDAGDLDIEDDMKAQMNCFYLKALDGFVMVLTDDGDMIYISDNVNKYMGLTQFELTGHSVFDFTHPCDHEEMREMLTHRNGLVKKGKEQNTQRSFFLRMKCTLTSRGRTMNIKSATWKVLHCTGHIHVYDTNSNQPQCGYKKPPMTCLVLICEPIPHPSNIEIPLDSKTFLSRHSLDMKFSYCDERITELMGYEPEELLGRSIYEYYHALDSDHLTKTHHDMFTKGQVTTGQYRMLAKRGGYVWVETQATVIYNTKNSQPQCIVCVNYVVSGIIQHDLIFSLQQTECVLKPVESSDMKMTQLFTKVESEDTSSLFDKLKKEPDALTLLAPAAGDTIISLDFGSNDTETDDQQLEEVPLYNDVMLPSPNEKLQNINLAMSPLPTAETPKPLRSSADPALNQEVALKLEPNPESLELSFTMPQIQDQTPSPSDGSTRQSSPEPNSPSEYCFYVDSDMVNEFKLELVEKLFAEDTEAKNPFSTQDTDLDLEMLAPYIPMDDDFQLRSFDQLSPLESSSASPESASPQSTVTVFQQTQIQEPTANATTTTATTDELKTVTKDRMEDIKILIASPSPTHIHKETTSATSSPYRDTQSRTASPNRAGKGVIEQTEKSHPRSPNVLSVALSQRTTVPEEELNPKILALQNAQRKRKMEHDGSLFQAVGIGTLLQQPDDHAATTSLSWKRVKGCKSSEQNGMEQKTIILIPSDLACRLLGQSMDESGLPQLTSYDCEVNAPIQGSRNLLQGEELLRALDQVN

A short description of assay [5]: ATG_PBREM_CIS: Attagene CIS-FACTORIAL HepG2 Assay for human Phenobarbital-responsive Enhancer Module (PBREM) (AID 2282955; active = hit-call score of the fitted dose curve at least 0.9, where 1 is the maximum; inactive = score below 0.9). Conditions: HepG2 PBREM cis-reporter, Attagene multiplexed transcription; actives raise or lower the signal. Put shortly: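 Multiplexed cis-reporter readout in human hepatoma HepG2 cells; PBREM-regulated transcript quantified after 24 h exposure by fluorescent RT-PCR fragment analysis. Signal changes up or down fitted relative to DMSO.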

Assay [6] is described as follows: ATG_PPRE_CIS: Attagene CIS-FACTORIAL HepG2 Assay for human Peroxisome Proliferator-activated Response Element (PPRE) (AID 2282958; active = hit-call score of the fitted dose curve at least 0.9, where 1 is the maximum; inactive = score below 0.9). As to conditions: HepG2 PPRE cis-element reporter, Attagene transcription factor profiling; actives raise or lower the signal. Put shortly:
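DMSO served as negative control and baseline for bidirectional curve fitting. Signal came from PPRE-regulated reporter mRNA in HepG2 cells, measured 24 h post-dosing by RT-PCR, 6-FAM primer extension and capillary electrophoresis.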

The nature of assay [7]: ATG_M_06_TRANS: Attagene TRANS-FACTORIAL HepG2 Assay for M06 Transcription Factor (Internal Marker) (AID 2282983).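 Note: reporter transcript level by RT-PCR then capillary electrophoresis fluorescence.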 Conditions: HepG2 Attagene TRANS M06 internal marker reporter. An outline of the steps: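 Transfect HepG2 with MRTUs → dose compounds 24 h → isolate RNA, oligo(dT) RT → PCR with reporter primers → 6-FAM primer extension → HpaI digest → CE fragment analysis. Positive direction vs DMSO.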

Assay [8] in a line: ATG_M_32_TRANS: Attagene TRANS-FACTORIAL HepG2 Assay for M32 Transcription Factor (Internal Marker) (AID 2282984).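 Note: transcript level of a background control reporter unit measured by RT-PCR and capillary electrophoresis.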 As to conditions: HepG2 Attagene TRANS M32 internal marker reporter. Put shortly: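 Measures reporter mRNA induction in human HepG2 liver cells after 24 h chemical treatment. Transcripts from transiently transfected GAL4-UAS reporter units are amplified, fluorescently labelled and sized by capillary electrophoresis; gain of signal relative to DMSO.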

The nature of assay [9]: ATG_NFI_CIS: Attagene CIS-FACTORIAL HepG2 Assay for human Nuclear Factor I (NFI) (AID 2282989; active = hit-call score of the fitted dose curve at least 0.9, where 1 is the maximum; inactive = score below 0.9). As to conditions: HepG2 cis-regulatory reporter, NFI response element transcription; actives raise or lower the signal. An outline of the steps:
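HepG2 cells transiently transfected with cis-element-driven multiplexed reporter transcription units, dosed for 24 h. Reporter mRNA quantified by RT-PCR, fluorescent labelling, HpaI digestion and capillary electrophoresis; bidirectional fit versus DMSO baseline.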

Assay [10] has as its target Peroxisome proliferator-activated receptor gamma (Homo sapiens) (UniProt P37231). Nature of the assay: ATG_PPARg_TRANS: Attagene TRANS-FACTORIAL HepG2 Assay for human Peroxisome Proliferator-activated Receptor-gamma (PPARg) (AID 2283007). Put shortly:
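Chimeric NR-Gal4 transactivation is measured in transiently transfected HepG2 cells by reporter mRNA induction at 24 h. Detection uses RT-PCR with fluorescent labelling and capillary electrophoresis; DMSO defines baseline.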

Assay [11] has as its target Retinoic acid receptor RXR-alpha (Homo sapiens) (UniProt P19793). As to the kind of experiment: ATG_RXRa_TRANS: Attagene TRANS-FACTORIAL HepG2 Assay for human Retinoid X Receptor alpha (RXRa) (AID 2283012). An outline of the steps:
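HepG2 cells transiently transfected with GAL4-UAS reporter units and chimeric RXRa-Gal4 protein, treated 24 h. Reporter mRNA measured by RT-PCR, fluorescent labelling, HpaI digestion and capillary electrophoresis. Induction fitted against DMSO.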

In assay [12] the target is human Retinoid X Receptor beta (RXRb), RXRB (gene 6257) (UniProt P28702). Nature of the assay: ATG_RXRb_TRANS: Attagene TRANS-FACTORIAL HepG2 Assay for human Retinoid X Receptor beta (RXRb) (AID 2283013). An outline of the steps:
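HepG2 cells were transiently transfected with multiplexed GAL4-UAS reporters and a chimeric RXRb-Gal4 construct, then exposed for 24 h. Reporter mRNA was quantified by RT-PCR, FAM labeling, HpaI digestion and capillary electrophoresis; gain of signal was scored against DMSO.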

For assay [13], the target named is Cellular tumor antigen p53 (Homo sapiens) (UniProt P04637). As to the kind of experiment: TOX21_p53_BLA_p2_ratio: Tox21 HCT-116 p53 Agonism Beta-lactamase Assay, Ratio, Phase 2 (AID 2283592). Put shortly:
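HCT116 p53-bla; 4000 cells/well; 5 h pre-incubation; cpd in DMSO, 217-fold dilution; 16 h 37C/5% CO2; CCF4-AM 2 h RT; Ex 405, Em 460/530 ratio; DMSO = baseline; positive fitting direction.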

A short description of assay [14]: TOX21_p53_BLA_p5_viability: Viability Assessment in the Tox21 HCT-116 p53 Agonism Beta-lactamase Assay, Phase 5 (AID 2283600). An outline of the steps:
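4000 cells/well; 5 h pre-incubation; DMSO compounds pin-transferred, 217-fold dilution; 16 h, 37C/5% CO2; CCF4-AM 2 h RT; CellTiter-Glo 30 min RT; luminescence.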

Assay [15] has as its target Cellular tumor antigen p53 (Homo sapiens) (UniProt P04637). Nature of the assay: TOX21_p53_BLA_p4_ratio: Tox21 HCT-116 p53 Agonism Beta-lactamase Assay, Ratio, Phase 4 (AID 2283601). Put shortly:
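Signal is the blue/green (460nm/530nm) ratio of cleaved versus uncleaved CCF4-AM substrate, read after 2 h substrate loading. Cells were HCT116 carrying the p53-responsive beta-lactamase reporter, dosed 16 h at 37C, 5% CO2; CellTiter-Glo measured in parallel.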

Assay [16] in a line: ACEA_ER_AUC_viability: ACEA Biosciences xCELLigence Real-Time Cell Analysis on Estrogen Receptor Agonism for Viability (AID 2283782).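 Note: continuous compound exposure with impedance area under curve over 80 h; hit means loss of impedance signal meaning reduced cell growth or viability.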 Put shortly: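 T-47D; phenol red-free RPMI1640 + 10% CS-FBS; 8 conc., 1:4 serial, max 100 uM final, ≤0.5% DMSO; n = 2; continuous exposure; impedance monitored to 80 h post-dose; AUC vs DMSO.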
Assay [17] is described as follows: ATG_M_19_TRANS: Attagene TRANS-FACTORIAL HepG2 Assay for M19 Transcription Factor (Internal Marker) (AID 2282974). As to conditions: HepG2 Attagene TRANS-FACTORIAL M19 internal marker reporter. Put shortly:
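Multiplexed TRANS format: HepG2 liver cells bearing transient GAL4-UAS reporter units, chemical treatment 24 h, reporter transcripts quantified by RT-PCR plus capillary electrophoresis. DMSO defines baseline.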

The target of assay [18] is Cellular tumor antigen p53 (Homo sapiens) (UniProt P04637). Nature of the assay: TOX21_p53_BLA_p5_ratio: Tox21 HCT-116 p53 Agonism Beta-lactamase Assay, Ratio, Phase 5 (AID 2283599). Put shortly: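 Beta-lactamase reporter ratio (blue 460 nm over green 530 nm, 405 nm excitation) after 2 h CCF4-AM loading, in HCT-116 cells exposed 16 h at 37 C to compounds pinned at 217-fold dilution. Increases relative to DMSO baseline scored.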
Chain of Cellular tumor antigen p53 (Homo sapiens) (P04637 whole entry, looked up): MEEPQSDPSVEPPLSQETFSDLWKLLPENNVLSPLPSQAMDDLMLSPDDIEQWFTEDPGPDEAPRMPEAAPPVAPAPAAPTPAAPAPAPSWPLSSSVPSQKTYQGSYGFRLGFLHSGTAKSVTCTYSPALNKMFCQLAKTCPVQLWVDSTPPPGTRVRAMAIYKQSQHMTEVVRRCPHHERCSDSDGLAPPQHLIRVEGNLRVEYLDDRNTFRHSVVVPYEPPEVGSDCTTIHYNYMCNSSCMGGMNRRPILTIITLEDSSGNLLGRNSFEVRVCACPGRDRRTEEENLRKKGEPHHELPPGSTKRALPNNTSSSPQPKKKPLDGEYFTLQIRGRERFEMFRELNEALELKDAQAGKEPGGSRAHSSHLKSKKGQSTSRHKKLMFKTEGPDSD

A short description of assay [19]: ATG_E_Box_CIS: Attagene CIS-FACTORIAL HepG2 Assay for human Enhancer Box (E-box) (AID 2282936; active = hit-call score of the fitted dose curve at least 0.9, where 1 is the maximum; inactive = score below 0.9). As to conditions: HepG2 E-box cis-reporter transcription, actives raise or lower the signal. An outline of the steps:
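Cells: HepG2 (human liver), transient MRTU transfection. Exposure 24 h. RNA → oligo(dT) RT → PCR → 6-FAM label → HpaI → CE. Activity fitted both directions relative to DMSO.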

A word on the AC50: it is the midpoint of the concentration-response curve, whichever way the signal moves.

Chain of Retinoic acid receptor RXR-alpha (Homo sapiens) (P19793 whole entry, looked up, the tested form may be a part): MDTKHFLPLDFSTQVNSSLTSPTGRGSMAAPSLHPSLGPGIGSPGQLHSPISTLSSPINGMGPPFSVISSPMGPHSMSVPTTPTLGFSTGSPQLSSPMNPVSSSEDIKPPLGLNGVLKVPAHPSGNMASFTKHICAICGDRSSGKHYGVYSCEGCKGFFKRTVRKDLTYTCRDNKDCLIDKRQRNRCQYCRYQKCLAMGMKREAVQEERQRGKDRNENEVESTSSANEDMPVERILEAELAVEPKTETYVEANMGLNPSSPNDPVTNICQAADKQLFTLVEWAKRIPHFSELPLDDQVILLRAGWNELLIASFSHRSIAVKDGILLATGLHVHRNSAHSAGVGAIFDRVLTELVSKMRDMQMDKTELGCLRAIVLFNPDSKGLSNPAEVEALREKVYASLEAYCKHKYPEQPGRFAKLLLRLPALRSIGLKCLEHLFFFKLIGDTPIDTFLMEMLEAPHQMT
Chain of human Retinoid X Receptor beta (RXRb), RXRB (gene 6257) (P28702 whole entry, looked up, the tested form may be a part): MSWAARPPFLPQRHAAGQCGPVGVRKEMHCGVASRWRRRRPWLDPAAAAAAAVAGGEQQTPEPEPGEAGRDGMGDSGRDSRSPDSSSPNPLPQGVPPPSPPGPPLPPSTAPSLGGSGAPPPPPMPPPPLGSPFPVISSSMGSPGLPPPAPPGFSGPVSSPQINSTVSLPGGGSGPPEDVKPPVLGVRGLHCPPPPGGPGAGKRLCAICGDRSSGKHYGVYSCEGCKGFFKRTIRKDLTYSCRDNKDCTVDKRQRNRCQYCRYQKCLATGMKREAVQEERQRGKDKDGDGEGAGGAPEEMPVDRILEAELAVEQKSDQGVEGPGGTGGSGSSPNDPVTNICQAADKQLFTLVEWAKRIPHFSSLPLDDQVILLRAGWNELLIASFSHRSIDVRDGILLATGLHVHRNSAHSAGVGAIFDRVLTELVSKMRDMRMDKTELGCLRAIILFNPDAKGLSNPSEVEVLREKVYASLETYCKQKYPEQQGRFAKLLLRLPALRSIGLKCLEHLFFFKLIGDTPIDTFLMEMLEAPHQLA
Chain of Peroxisome proliferator-activated receptor gamma (Homo sapiens) (P37231 whole entry, looked up, the tested form may be a part): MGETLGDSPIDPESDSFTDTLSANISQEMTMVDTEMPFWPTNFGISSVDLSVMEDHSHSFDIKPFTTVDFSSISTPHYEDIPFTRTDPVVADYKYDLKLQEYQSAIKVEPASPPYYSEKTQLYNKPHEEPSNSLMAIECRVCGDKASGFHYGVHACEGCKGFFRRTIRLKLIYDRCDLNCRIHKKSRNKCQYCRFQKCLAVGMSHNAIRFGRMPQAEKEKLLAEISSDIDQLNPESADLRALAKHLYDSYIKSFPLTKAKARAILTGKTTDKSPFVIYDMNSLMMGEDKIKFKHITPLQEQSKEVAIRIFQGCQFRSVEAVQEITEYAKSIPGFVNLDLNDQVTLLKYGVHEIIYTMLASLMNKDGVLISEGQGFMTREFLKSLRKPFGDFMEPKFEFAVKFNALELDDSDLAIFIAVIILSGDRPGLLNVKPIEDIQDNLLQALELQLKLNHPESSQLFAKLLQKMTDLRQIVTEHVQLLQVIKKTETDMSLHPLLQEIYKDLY

For `O=[N+]([O-])C=Cc1ccccc1`, the AC50 in assay [1] is 57.7 µM (active); in assay [6] it was 61.5 µM (active); in [9] it was 18.6 µM (active); in assay [10] it was 8.83 µM (active); in assay [13], 8.76 µM (active). Further, the outcome in [2], in [3], in assay [4], in assay [5], in [7] and in assay [8] was inactive. Also, the compound was classed as inactive in [11], in [12], in [14], in assay [15] and in assay [16].
In the case of `c1cc(OCC2CO2)ccc1Cc1ccc(OCC2CO2)cc1` (stereo not given), the half-maximal activity concentration (AC50) in assay [1] is 59.1 µM (active); in [6] it was 51.5 µM (active); in assay [15], 65.9 µM (active) and 82.3 µM (active). Also, the compound was classed as inactive in assay [2], in assay [3], in assay [4], in assay [5], in assay [17] and in [7]. Further, the outcome in assay [8], in assay [11], in assay [12], in assay [13], in assay [18] and in assay [14] was inactive.
For `ClCC(Cl)Cl`, the outcome in assay [19], in assay [2], in assay [3], in [4], in assay [5] and in [6] was inactive. Also, the compound was called inactive in assay [7], in assay [10], in [12], in assay [13], in assay [18] and in assay [14]. In assay [15], the result was inactive.
Consider `CC(=O)C=Cc1ccccc1`, for which the result in assay [19], in assay [2], in assay [3], in assay [4], in assay [5] and in assay [6] was inactive. Besides, the outcome in [17], in assay [11], in assay [12] and in [16] was inactive. Moreover, the AC50 in [10] was 27 µM (active).
For the compound `O=C1Nc2ccc(Cl)cc2C(c2ccccc2)=NC1O` (stereo not given), the result in assay [1], in assay [2], in [4], in assay [5], in assay [6] and in assay [7] was inactive. Besides, the call in [10], in assay [11], in assay [12], in assay [13], in assay [18] and in assay [14] was inactive. Besides, the AC50 in assay [18] was 77.3 µM (active).
Consider `Clc1ccc(-c2ccccc2)cc1`, for which the results for the AC50 in assay [1] and in assay [9] were 170 µM (active) and 152 µM (active), respectively. The result in assay [19], in assay [3], in assay [5], in [6], in [17] and in assay [7] was inactive. Also, the outcome in assay [8], in assay [10], in assay [11], in assay [12] and in assay [16] was inactive.
Consider `C[N+](C)=CCl`, for which the result in [19], in assay [2], in assay [3], in assay [7], in assay [9] and in assay [10] was inactive. In addition, the compound was called inactive in assay [11].
As for `CN(C)C(=O)C(c1ccccc1)c1ccccc1`, the outcome in assay [1], in assay [2], in assay [4], in [5], in [6] and in assay [17] was inactive. The outcome in assay [8], in assay [10], in [11], in assay [12], in assay [13] and in [18] was inactive. For the same compound, the compound was classed as inactive in [14].
As to `O=C(O)C(Br)Br`, the result in assay [3], in [5], in [17], in assay [11], in [13] and in assay [18] was inactive. The outcome in assay [14], in assay [15] and in assay [16] was inactive.
